PubChem BioAssay
A number with no mark means an inactive call. The rule behind the calls is not given here.

system: Aerobactin synthetase IucA (Klebsiella pneumoniae, hypervirulent); test: IucA enzyme inhibition, biochemical, LOPAC library, absorbance readout (AID 1346212); conditions: IucA enzyme assay, absorbance (OD) readout; stronger effect = lower value;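 tested at 8 µM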;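 note: 100% = no compound wells and 0% = no enzyme wells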

Row | Structure (SMILES) | remaining activity
1 | CCc1cccc(N(C)C(N)=Nc2cccc3ccccc23)c1 | 96.2%
2 | Cc1cccc(C#Cc2ccccc2)n1 | 123%
3 | Nc1nccc2c1ncn2[C@@H]1O[C@H](CO)[C@@H](O)[C@H]1O | 95.9%
4 | CCCCCN(CCCCC)C(=O)C(CCC(=O)O)NC(=O)c1ccc(Cl)c(Cl)c1 (centres undefined) | 110%
5 | CC(C)(C)c1ccc(C(O)CCCN2CCC(C(O)(c3ccccc3)c3ccccc3)CC2)cc1 (centres undefined) | 101%
6 | CC(C)(C)c1ccc(/C=C/C(=O)Nc2ccc3c(c2)OCCO3)cc1 | 107%
7 | Brc1ccc([C@H]2CN3CCSC3=N2)cc1 | 105%
8 | Nc1cc(=O)[nH]c(N)n1 | 126%
9 | O=C1Cc2c([nH]c3ccc(Br)cc23)-c2ccccc2N1 | 125%
10 | C[C@@H]1[C@@H]2Cc3ccc(O)cc3[C@@]1(C)CCN2CC1CC1 | 103%
11 | Brc1c(Br)c(Br)c2[nH]cnc2c1Br | 110%
12 | CCCOC(=O)c1c(-c2ccccc2)nc(CC)c(C(=O)SCC)c1CCC | 106%
13 | Cc1nc2sccn2c(=O)c1CCN1CCC(=C(c2ccccc2)c2ccc(F)cc2)CC1 | 123%
14 | COc1cc2ncc(-c3ccccc3)nc2cc1OC | 120%
15 | N#C/C(=C\c1ccc(O)c(O)c1)C(=O)NCCCc1ccccc1 | 103%
16 | COc1ccc(CC(C)NCC(O)c2ccc(O)c(NC=O)c2)cc1 (centres undefined) | 102%
17 | COCC(=O)O[C@]1(CCN(C)CCCc2nc3ccccc3[nH]2)CCc2cc(F)ccc2[C@@H]1C(C)C | 128%
18 | Cc1cccc(C)c1OCC(C)N (centres undefined) | 113%
19 | CC(C)(Sc1ccc(CCN(CCCCC2CCCCC2)C(=O)NC2CCCCC2)cc1)C(=O)O | 119%
20 | O=c1[nH]c2cc(C(F)(F)F)ccc2n1-c1cc(C(F)(F)F)ccc1O | 112%

Row | Structure (SMILES) | remaining activity
21 | NCCS(=O)O | 101%
22 | OC1(c2ccc(Cl)cc2)CCN(Cc2c[nH]c3ccccc23)CC1 | 112%
23 | CCN1/C(=C/C(C)=O)Sc2ccc(OC)cc21 | 123%
24 | NC(=O)c1ncn([C@@H]2O[C@H](CO)[C@@H](O)[C@H]2O)c1O | 122%
25 | NC(=NCCC[C@H](N)C(=O)O)NO | 101%
26 | CCCCCCCCCCCCCCCC(=O)NCCO | 118%
27 | CCCCN1CCC(n2c(=O)[nH]c3ccccc32)CC1 | 110%
28 | OC[C@H]1O[C@@H](n2cnc3c(NC4CCCC4)ncnc32)[C@H](O)[C@@H]1O | 117%
29 | NC(Cc1cccc(-c2ccccc2CP(=O)(O)O)c1)C(=O)O (centres undefined) | 103%
30 | CC(=O)N[C@@H](Cc1c[nH]c2ccccc12)C(=O)OCc1cc(C(F)(F)F)cc(C(F)(F)F)c1 | 117%
31 | C#CCN(C)CCCOc1ccc(Cl)cc1Cl | 122%
32 | NOCC(=O)O | 124%
33 | CCC(=O)c1ccc2c(c1)N(CCCN(C)C)c1ccccc1S2 | 88.8%
34 | N#Cc1cc([N+](=O)[O-])c2sc(C(N)=O)[n+]([O-])c2c1 | 106%
35 | O=C(O)/C=C/C(O)c1ccc(Cl)cc1 (centres undefined) | 120%
36 | OC[C@H]1O[C@@H](n2cnc3c(Nc4ccccc4)ncnc32)[C@H](O)[C@@H]1O | 89.3%
37 | Nc1nc(N)c2nc(CNc3ccc(C(=O)N[C@@H](CCC(=O)O)C(=O)O)cc3)cnc2n1 | 112%
38 | NC(N)=NCCC[C@H](N)C(=O)O | 111%
39 | COc1cc2nc(N3CCN(C(=O)OCc4ccccc4)[C@H](C(=O)NC(C)(C)C)C3)nc(N)c2cc1OC | 91.6%
